For 18 molecules, efficacy, outcome and AC50 results are on record in PubChem BioAssay (NCATS).

The conditions of assay [1]: Ebola virus entry assay, green fluorescence channel.
For assay [2] the following is noted: Ebola virus entry assay, blue channel fluorescence.
The conditions of assay [3]: Ebola virus entry assay, ratio channel.
The conditions of assay [4]: Ebola virus entry assay, reporter ratio channel; Channel type: primary.
The conditions of assay [5]: Ebola virus entry assay, blue channel (ratio component).

Unmarked numbers belong to inactive results. For part of these data: Results with a measured potency or affinity are listed apart. The source made the active and inactive calls. No rule for the calls is given here.
For efficacy in this document: 0% is about no effect.

As to `C=CCNc1nc(NCC=C)nc(N2CCN(C(c3ccc(F)cc3)c3ccc(F)cc3)CC2)n1`, the efficacy in assay [1] was 31%. Also, the call in assay [2], in assay [3], in assay [4] and in assay [5] was inactive.
In the case of `O=C(Cn1ccnc1[N+](=O)[O-])NCCO`, the efficacy in assay [1] was -27.8%. The outcome in assay [2], in assay [3], in assay [4] and in assay [5] was inactive.
As to `CCNC(=O)NCCCOc1cccc(CN2CCCCC2)c1`, in assay [1], the efficacy was 42.2%. Further, the outcome in assay [2], in assay [3], in assay [4] and in assay [5] was inactive.
In the case of `CCCC(=O)O[C@]1(C(=O)CC)CC[C@H]2[C@@H]3CCC4=CC(=O)CC[C@]4(C)[C@H]3[C@@H](O)C[C@@]21C`, in assay [1], the efficacy is 46.1%. The molecule was classed as inactive in assay [2], in assay [3], in assay [4] and in assay [5].
For `O=C(NCC1CN(c2ccc(N3CCOCC3=O)cc2)C(=O)O1)c1ccc(Cl)s1` (stereo not given), the efficacy in assay [1] is 23%. Further, the call in assay [2], in assay [3], in assay [4] and in assay [5] was inactive.
`CC(C)(C)CC(=O)OCC(=O)[C@@]1(O)CC[C@H]2[C@@H]3CCC4=CC(=O)C=C[C@]4(C)[C@H]3[C@@H](O)C[C@@]21C`: the efficacy in assay [1] is 47.7%. The molecule was classed as inactive in assay [2], in assay [3] and in assay [5]. The AC50 in assay [4] is 28.2 µM (active).
On to `CN1CCOC(c2ccccc2)c2ccccc2C1` (stereo not given), for which, in assay [1], the efficacy was 45.6%. For the same molecule, the call in assay [2], in assay [3] and in assay [5] was inactive. For the same molecule, the AC50 in assay [4] is 39.8 µM (active).
`CC[N+](CC)(CC)CCOc1ccc(/C=C/c2ccccc2)cc1`: the efficacy in assay [1] was 64.2%. Further, the outcome in assay [2], in assay [3] and in assay [5] was inactive. In addition, in assay [4], the AC50 was 39.8 µM (active).
Consider `COc1cc2c(cc1OC)C(C(C(=O)N(CCc1ccc(OC)c(OC)c1OC)CCc1ccc(OC)c(OC)c1OC)c1ccccc1)=NCC2` (stereo not given), for which the efficacy in assay [1] is 62.1%. Besides, the result in assay [2] and in assay [5] was inactive. Moreover, the AC50 in assay [3] and in assay [4] was 11.2 µM (active) in each case.
`Oc1ccc(/C=C/c2cc(O)cc(O)c2)cc1`: in assay [1], the efficacy was 48.9%. Besides, the molecule was classed as inactive in assay [2], in assay [3], in assay [4] and in assay [5].
For the molecule `COC(=O)c1nc(Cl)c(Cl)nc1N`, in assay [1], the efficacy is 66.4%. In addition, the molecule was classed as inactive in assay [2] and in assay [5]. For the same molecule, the concentration at half-maximal activity (AC50) in assay [3] and in assay [4] was 4.47 µM (active) throughout.
`CC(C)NCCCC1(C(N)=O)c2ccccc2-c2ccccc21`: the efficacy in assay [1] is 42.8%. Further, the call in assay [2], in assay [3], in assay [4] and in assay [5] was inactive.
For the molecule `NS(=O)(=O)c1ccc(N2CCCCS2(=O)=O)cc1`, in assay [1], the efficacy is -36.2%. Further, the molecule was classed as inactive in assay [2], in assay [3], in assay [4] and in assay [5].
Consider `CC1(C)O[C@@H]2C[C@H]3[C@@H]4C[C@H](F)C5=CC(=O)C=C[C@]5(C)[C@H]4[C@@H](O)C[C@]3(C)[C@]2(C(=O)CO)O1`, for which the efficacy in assay [1] was 79.9%. In addition, the call in assay [2], in assay [3], in assay [4] and in assay [5] was inactive.
In the case of `NCCc1ccc(O)c(O)c1`, the efficacy in assay [1] is 28.6%. Moreover, the molecule was classed as inactive in assay [2], in assay [3], in assay [4] and in assay [5].
`CC(=O)OCC(=O)[C@@]1(O)CC[C@H]2[C@@H]3CCC4=CC(=O)C=C[C@]4(C)[C@H]3[C@@H](O)C[C@@]21C`: the efficacy in assay [1] was -46.1%. The molecule was called inactive in assay [2], in assay [3], in assay [4] and in assay [5].
In the case of `Nc1c2c(nc3ccccc13)CCCC2O` (stereo not given), the efficacy in assay [1] is 42.6%. In addition, the molecule was classed as inactive in assay [2], in assay [3], in assay [4] and in assay [5].
For the molecule `COc1ccc(S(=O)(=O)N2c3ccc(Cl)cc3[C@@](O)(c3ccccc3Cl)[C@H]2C(=O)N2CCC[C@@H]2C(N)=O)cc1OC`, the efficacy in assay [1] is 45%. Besides, the AC50 in assay [2], in assay [3] and in assay [4] was 10 µM (active) each time. Moreover, the result in assay [5] was inactive.

By AC50 is commonly meant the midpoint of the concentration-response curve, whichever way the signal moves.
